Data published in PubChem BioAssay (NCI).
This is part of a sample that, as a whole, favours compounds with a hit. Of some 83,000 tested, about 20% had one in any assay.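 Negative percent growth values reflect cell death: -40 means 40% of the cells present at the start died, and -100 means all died.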 A number with no mark means an inactive call. The source made the active and inactive calls. Rule for the calls: active = growth percent below 10; inactive = the rest.

Tests used:
Assay in all cases: NCI-60 one-dose screen, 48 h (100 = growth as untreated, 0 = no growth, -100 = all killed)
Settings in all cases: 10 µM unless noted
SR leukemia = test system: SR leukemia
RPMI-8226 leukemia = test system: RPMI-8226 leukemia
OVCAR-8 ovarian = test system: OVCAR-8 ovarian
OVCAR-5 ovarian = test system: OVCAR-5 ovarian
OVCAR-4 ovarian = test system: OVCAR-4 ovarian
SK-OV-3 ovarian = test system: SK-OV-3 ovarian
IGROV1 ovarian = test system: IGROV1 ovarian
OVCAR-3 ovarian = test system: OVCAR-3 ovarian
HS 578T breast = test system: HS 578T breast
NCI/ADR-RES ovarian = test system: NCI/ADR-RES ovarian

| Structure (SMILES) | growth (SR leukemia) | growth (RPMI-8226 leukemia) | growth (OVCAR-8 ovarian) | growth (OVCAR-5 ovarian) | growth (OVCAR-4 ovarian) | growth (SK-OV-3 ovarian) | growth (IGROV1 ovarian) | growth (OVCAR-3 ovarian) | growth (HS 578T breast) | growth (NCI/ADR-RES ovarian) |
| --- | --- | --- | --- | --- | --- | --- | --- | --- | --- | --- |
| CCn1cnc(C[C@H](NC(=O)[C@H](CCCCNC(=O)Nc2cc(C(F)(F)F)cc(C(F)(F)F)c2)NC(=O)Nc2cc(C(F)(F)F)cc(C(F)(F)F)c2)C(=O)OC)c1 | -29% [100 µM] (active) | -42.4% [100 µM] (active) | -9.32% [100 µM] (active) | -67.9% [100 µM] (active) | -17.2% [100 µM] (active) | -23.7% [100 µM] (active) | -23.5% [100 µM] (active) | -90.2% [100 µM] (active) | -7.06% [100 µM] (active) | 51.5% [100 µM] |
| COc1ccc2nc(-c3ccc(Cl)cc3)cc(-c3nnc(SCC(=O)Nc4ccc(C(C)=O)cc4)n3-c3ccccc3)c2c1 | 83.7% | 104% | 102% | 96.4% | 93.7% | 93.9% | 107% | 96.8% | 99.5% | 95.2% |
| COc1ccc(NC(=O)c2ccccc2-c2ccccc2)c(C(N)=O)c1 | 8.17% (active) | 38.2% | 58.8% | 88.3% | 49.5% | 32.3% | 52.1% | -22.4% (active) | 38.9% | 26.9% |
| CC1c2ccccc2-c2ccccc2N1C (stereo unspecified) | 96.3% | 90.5% | 106% | 101% | 110% | 101% | 98.3% | 104% | 112% | 108% |
| NS(=O)(=O)c1cc2c(cc1Cl)NC=NS2(=O)=O | 96.1% | 104% | 102% | 100% | 107% | 110% | 109% | 117% | 118% | 108% |
| Nc1ccn(C2O[C@H](CO)[C@@H](O)[C@@H]2O)c(=O)n1 (stereo partly specified) | 9.93% (active) | 64.4% | 34% | 70.1% | 83.4% | 55.6% | 51.9% | 67.6% | 107% | 34.6% |
| CNCCCn1c2c(c3ccc(F)cc3c1=O)C(=O)c1cc(OC)cnc1-2 | -9.31% (active) | -20.4% (active) | -19.8% (active) | -8.53% (active) | -5.91% (active) | -24.5% (active) | 11.4% | -11.4% (active) | 22.1% | 3.1% (active) |
| COc1ccc(C2=NN(C(C)=O)C(c3c(C)nn(-c4ccccc4)c3N3CCOCC3)C2)cc1 (stereo unspecified) | 90.5% | 97.9% | 94.4% | 97.6% | 89.5% | 80.4% | 103% | 104% | 96.7% | 94.7% |
| COc1cccc2c1C(=O)c1c(O)c3c(c(O)c1C2=O)C[C@@](O)(C(C)=O)C[C@@H]3O[C@H]1C[C@H](N)[C@H](O)[C@H](C)O1 | -5.17% (active) | -22.9% (active) | -6.3% (active) | 2.15% (active) | -16.8% (active) | 7.97% (active) | -10.2% (active) | -18.7% (active) | -17.6% (active) | 11.8% |
| Cc1ccc(-c2c3c(N)c4c(nc3nc3c2c(C)nn3-c2ccccc2)CCC4)cc1 | 6.66% (active) | 85.6% | 88% | 94.7% | 124% | 96.4% | 96.3% | 102% | 87.9% | 85.7% |
| COc1ccc(Cl)cc1Nc1nc(C(F)(F)F)ccc1C(=O)N/N=C/c1c(Cl)cccc1Cl | 22% | 40.1% | 55.2% | 75.3% | 39% | 49.7% | 29.6% | -2.74% (active) | 54.3% | 49.9% |
| N#Cc1c(-c2ccccc2)cc(-c2ccccc2)n(CCC(=O)O)c1=O | 19.8% | 50.3% | 50.3% | 94.2% | 90.8% | 92% | 50.2% | 14.8% | – | 33.7% |
| O=C(CNC(=O)c1cccc2ccccc12)Nc1ccccc1Oc1cccc(O)c1 | 18.7% [5 µM] | 25.9% [5 µM] | 15.3% [5 µM] | 39.9% [5 µM] | 59.1% [5 µM] | 7.7% [5 µM] (active) | 42.9% [5 µM] | -10.8% [5 µM] (active) | – | 13% [5 µM] |
| N#Cc1c(-c2ccc(F)cc2)n2c(nc1=O)SC(=O)C2=O | 91.3% | 76.8% | 98% | 110% | 100% | 115% | 108% | 123% | 104% | 94.5% |
| C[C@H]1O[C@@H](O[C@H]2[C@@H](O)C[C@H](O[C@H]3[C@@H](O)C[C@H](O[C@H]4CC[C@]5(C)C6C[C@@H](O)[C@]7(C)[C@@H](C8=CC(=O)OC8)CC[C@]7(O)C6CC[C@@H]5C4)O[C@@H]3C)O[C@@H]2C)C[C@H](O)[C@@H]1O (stereo partly specified) | -9.87% (active) | -23.7% (active) | -93.5% (active) | -99.7% (active) | -29.6% (active) | -93.3% (active) | -38.4% (active) | -100% (active) | – | -87.7% (active) |
| CCN1CCN(c2nc(NNC(=O)Cc3ccccc3)nc(N3CCN(C(c4ccccc4)c4ccccc4)CC3)n2)CC1 | -22.3% (active) | 36.6% | 64.4% | 102% | 86.6% | 114% | 64.1% | 46.2% | – | 90.4% |
| CCCCCc1c(C)[nH]c(/C=C2\N=C(c3ccc[nH]3)C=C2OCc2ccccc2)c1C | -26.1% [100 µM] (active) | -46.2% [100 µM] (active) | -64.2% [100 µM] (active) | -98% [100 µM] (active) | -89.3% [100 µM] (active) | -97.1% [100 µM] (active) | -66% [100 µM] (active) | -89% [100 µM] (active) | – | -48.5% [100 µM] (active) |
| Cc1ccc(NC(=O)c2sc3nc4c(cc3c2N)C(=O)CCC4)cc1 | 63.1% | 93.4% | 98.3% | 78.6% | 106% | 37.5% | 95.9% | 133% | – | 98.2% |
| C/C=C(/C(=C/C)c1ccc(O)cc1)c1ccc(O)cc1 | 15.5% | 18.3% | 48.3% | 50.1% | 58.6% | 10.7% | 36.2% | -1.49% (active) | 25.6% | 24.3% |
| O=C1CSC(c2ccccc2O)N1c1nnc(Cn2ccnc2)o1 (stereo unspecified) | 43.9% | 36.1% | 58.8% | 97.2% | 64.4% | 74.2% | 67.7% | 37.8% | 80.6% | 26% |
| Cc1cc(=O)oc2cc(OCCn3c(C)nn(-c4ccc(Cl)cc4)c3=O)ccc12 | 21.2% | 31% | 17.7% | 38.8% | 67.1% | 41.1% | 59.7% | 14.8% | 34.8% | 24.7% |
| Clc1ccc(C2=NN(c3ccc(Cl)cc3)C(c3cccc(Nc4ccnc5cc(Cl)ccc45)c3)C2)cc1 (stereo unspecified) | 77% | 71.7% | 80.4% | 93.5% | 73% | 60.7% | 75.4% | 85.8% | – | 74.1% |
| COc1ccc(-c2cc(-c3nnc(SCC(=O)Nc4ccc(C(C)=O)cc4)n3-c3ccccc3)c3ccccc3n2)cc1OC | 121% | 105% | 104% | 106% | 106% | 81.6% | 105% | 96.8% | 108% | 104% |
| COc1cc(-c2nnc(-c3nc(-c4cc(OC)c(OC)c(OC)c4)n4ccccc34)o2)ccc1N | 69.6% | 39.6% | 50.8% | 106% | 76.5% | 96% | 56.4% | 77.6% | 44.2% | 61.3% |
| CCCCc1n(Cc2ccc3ccccc3c2)cc[n+]1Cc1ccc2ccccc2c1 | -44.1% (active) | -39.9% (active) | -35.8% (active) | 8.66% (active) | 9.46% (active) | -3.39% (active) | -57.9% (active) | -80.1% (active) | – | 87.9% |
| COC(=O)[C@H](Cc1cnc[nH]1)NC(=O)[C@@H](NC(=O)Nc1cc(C(F)(F)F)cc(C(F)(F)F)c1)C(C)C | -37% [100 µM] (active) | -53% [100 µM] (active) | -83.6% [100 µM] (active) | -82.7% [100 µM] (active) | -85.1% [100 µM] (active) | -100% [100 µM] (active) | -80.5% [100 µM] (active) | -100% [100 µM] (active) | – | 73.9% [100 µM] |
